YB-1 expression: YB-1 expression inhibition. U2OS, qRT-PCR YB-1 vs CDIP delta delta Cp, 16 h; stronger effect = higher value; zero = DMSO, each unit about twofold. delta delta Cp (YB-1 minus CDIP) (test concentration not listed). 0.37% of 30,000 active;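 active means delta delta Cp rounded down to an integer at or above 3, about 3 SD of DMSO wells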;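 further: higher means less YB-1 transcript or more CDIP transcript relative to DMSO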
MITF inhib: blocks MITF activity; TRPM1 promoter luciferase, luminescence, 24 h; 0.28% of 37,000 active; AID 2240; inhibition, % (no concentration beside the values); in the data active means inhibition above about 85%;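 further: human melanocyte line stably carrying TRPM1 promoter luciferase reporter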
ROS inducer: inducers of reactive oxygen species in cancer cells. ROS induction (% of piperlongumine), % at 10 µM. U2OS ROS induction, H2DCF-DA fluorescence. 2% of 46,000 active. AID 624156; in the data active means ROS induction above about 79%, passing the limit was not always enough;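 further: 0% = DMSO vehicle median and 100% = reference compound median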
BJeLR viability: lowers viability of BJeLR cells | BJeLR fibroblasts viability, CellTiterGlo ATP luminescence, 48 h; HRASV12, hTERT and SV40 LT/ST transformed | viability loss activity score, % (no concentration beside the values) | 0.64% of 30,000 active | AID 2275; in the data active means viability loss activity score above about 50%;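 further: higher score means fewer live cells and less ATP luminescence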
The depositor's hits bear a star. Only some compounds are listed: those with a hit (about 2.5% of all), similar ones and a draw of the others.

How did N#CCCN(/N=C/c1ccccc1)C1=NS(=O)(=O)c2ccccc21 do in these assays?
YB-1 expression: -0.07; MITF inhib: -3; ROS inducer: 128*; BJeLR viability: 2

How did CCc1ccccc1NC(=O)C(C)n1nc([N+](=O)[O-])c(Br)c1C (stereo not drawn) do in these assays?
MITF inhib: 3; ROS inducer: 111*

What do the screens show for `CCSc1nnc2n(-c3ccccc3)c3ccccc3n12`?
BJeLR viability: 0

Results for Cn1c(SCCC(=O)O)nnc1-c1ccncc1 ?
MITF inhib: -5; ROS inducer: 66

How did Cc1noc(C)c1S(=O)(=O)NC(C)c1ccccc1 (stereo not drawn) do in these assays?
BJeLR viability: 0

What do the screens show for `COC(=O)/C=C1/C(=O)N/C(=N\c2nc(C)cc(C)n2)N1c1cccc(C)c1`?
YB-1 expression: -0.13; MITF inhib: -15; ROS inducer: 103*; BJeLR viability: -1

How did CCOC(=O)C(C)Sc1nc(-c2ccc(OC)cc2)nc2c1c(=O)n(C)c(=O)n2C (stereo not drawn) do in these assays?
BJeLR viability: 2

Results for O=c1cc(N2CCOCC2)oc2c(-c3ccccc3)cccc12 ?
YB-1 expression: 0.11; MITF inhib: 36; ROS inducer: 85*; BJeLR viability: 5

Results for CN(C)CCN(C(=O)C1CCCCC1)c1nc2ccc(Br)cc2s1 ?
ROS inducer: 94*; BJeLR viability: 2

How did C[C@H](CO)N1C[C@H](C)[C@H](CN(C)Cc2cccc(C(F)(F)F)c2)Oc2ncc(-c3cc4ccccc4o3)cc2C1=O do in these assays?
YB-1 expression: 0.21; ROS inducer: 248*

How did O=C1CCCC2=C1C(c1ccccc1Cl)N=C(Nc1nc3ccccc3s1)N2 (stereo not drawn) do in these assays?
YB-1 expression: -0.071; MITF inhib: 23; ROS inducer: 178*; BJeLR viability: -5

Results for COc1ccc2oc(=O)c(-c3nnc(NCc4ccc5c(c4)OCO5)s3)cc2c1 ?
ROS inducer: 2; BJeLR viability: 4

How did C[C@@H]1CN([C@H](C)CO)C(=O)Cc2cc(NC(=O)CCCN(C)C)ccc2O[C@@H]1CN(C)CC1CCCCC1 do in these assays?
YB-1 expression: -0.32; MITF inhib: -10; ROS inducer: 93*

What do the screens show for `C[C@H]1O[C@@H](O[C@H]2[C@@H](O)C[C@H](O[C@H]3[C@@H](O)C[C@H](O[C@H]4CC[C@@]5(C)[C@H](CC[C@@H]6[C@@H]5C[C@@H](O)[C@]5(C)[C@@H](C7=CC(=O)OC7)CC[C@]65O)C4)O[C@@H]3C)O[C@@H]2C)C[C@H](O)[C@@H]1O`?
YB-1 expression: 0.23; MITF inhib: 45; ROS inducer: -6; BJeLR viability: 99*

How did S=C(Nc1ccc(Cl)c(Cl)c1)NC1CCCC1 do in these assays?
ROS inducer: -1; BJeLR viability: 1

How did CNC1CCc2cc(OC)c(OC)c(OC)c2-c2ccc(OC)c(=O)cc21 (stereo not drawn) do in these assays?
YB-1 expression: -0.78; MITF inhib: 32; ROS inducer: 2; BJeLR viability: 59*

What do the screens show for `C[C@H](CO)N1C[C@H](C)[C@@H](CN(C)Cc2ccc(Oc3ccccc3)cc2)Oc2ccc(NC(=O)C3CCCCC3)cc2C1=O`?
YB-1 expression: 0.57; MITF inhib: 3; ROS inducer: 84*; BJeLR viability: -1

Results for Cc1cc(C(=O)Nc2cccc3c2O[C@H](CN(C)Cc2ccc(C(=O)Nc4ccccc4N)cc2)[C@@H](C)CN([C@@H](C)CO)C3=O)n(C)n1 ?
YB-1 expression: -0.58; MITF inhib: 11; ROS inducer: 189*

Results for COc1ccc(S(=O)(=O)Nc2cccc3c2O[C@H](CN(C)Cc2ccc(Oc4ccccc4)cc2)[C@@H](C)CN([C@H](C)CO)C3=O)cc1 ?
YB-1 expression: -0.24; MITF inhib: 19; ROS inducer: 96*; BJeLR viability: 3

Results for C[C@H](CO)N1C[C@H](C)[C@@H](CN(C)Cc2ccc(-c3ccccc3)cc2)Oc2ccc(NC(=O)C3CCCCC3)cc2C1=O ?
YB-1 expression: 0.11; MITF inhib: -5; ROS inducer: 104*; BJeLR viability: 2

How did O=C(NCCC(c1ccccc1)c1ccccc1)c1cc2ccccc2c(=O)o1 do in these assays?
YB-1 expression: -0.48; MITF inhib: 2; ROS inducer: 154*; BJeLR viability: -4

Results for CCOC(=O)c1nnn2c1nc(Sc1nc3ccccc3o1)c1ccccc12 ?
YB-1 expression: -0.17; MITF inhib: 16; ROS inducer: 108*; BJeLR viability: -2

What do the screens show for `CCOC(=O)c1nnn2c1nc(Sc1nnc(-c3ccncc3)n1C)c1ccccc12`?
YB-1 expression: -0.79; MITF inhib: 7; ROS inducer: 161*; BJeLR viability: 14

Results for Cc1ccsc1CNC(=O)c1ccc(Cl)cc1 ?
BJeLR viability: 3

What do the screens show for `CCn1c(-c2ccccc2)ccc1C(O)C(F)(F)F` (stereo not drawn)?
ROS inducer: -11; BJeLR viability: 6

How did CC(C)(C)c1ccc(NC(=O)c2ccc(C(C)(C)C)s2)cc1 do in these assays?
ROS inducer: -3; BJeLR viability: 2

How did C[C@@H]1CN([C@H](C)CO)C(=O)c2cccc(NS(C)(=O)=O)c2O[C@H]1CN(C)Cc1ccc(-c2ccccc2)cc1 do in these assays?
YB-1 expression: -0.48; MITF inhib: -12; ROS inducer: 2; BJeLR viability: -1

Results for O=C(Nc1ccccc1)c1cc2c(=O)n3ccccc3nc2s1 ?
BJeLR viability: 6

What do the screens show for `C[C@H](CO)N1C[C@H](C)[C@H](CN(C)C(=O)Nc2ccc(C(F)(F)F)cc2)Oc2ccc(NC(=O)Nc3ccc(F)cc3)cc2C1=O`?
YB-1 expression: 0.012; MITF inhib: 28; ROS inducer: 96*

What do the screens show for `COc1ccc(S(=O)(=O)N(C)C[C@@H]2Oc3ccc(NC(=O)Nc4ccccc4)cc3CC(=O)N([C@@H](C)CO)C[C@@H]2C)cc1`?
YB-1 expression: 0.34; MITF inhib: 18; ROS inducer: 112*

What do the screens show for `Cc1ccc(NC(=O)c2cc3c(=O)oc4ccccc4c3n2C)cc1F`?
BJeLR viability: 2

How did C[C@H](CO)N1C[C@H](C)[C@H](CN(C)C(=O)Nc2ccc(C(F)(F)F)cc2)Oc2ccc(NC(=O)NC3CCCCC3)cc2C1=O do in these assays?
YB-1 expression: -0.59; MITF inhib: 22; ROS inducer: 99*

What do the screens show for `C[C@H]1CN([C@@H](C)CO)C(=O)Cc2cc(NC(=O)CCC(F)(F)F)ccc2O[C@H]1CN(C)CC1CCCCC1`?
YB-1 expression: 0.2; MITF inhib: 1; ROS inducer: 99*

Bioassay records: PubChem, Broad Institute
